A short description of test [1]: Quantitative High-Throughput drug screen in 47 multiple myeloma cell lines against the NCATS MIPE library collection: Delta47_JCRB cell viability assay (AID 1918925; note: nearly all actives have a fitted effect of over 45% in size). The essentials:
(§1)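 Relative luminescence from CellTiter-Glo served as the viability signal, referenced to DMSO-treated (100%) and cell-free medium (0%) controls. Treatment lasted 48 hours at 37C with 500 cells per well.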

Test [2] can be described thus: Quantitative High-Throughput drug screen in 47 multiple myeloma cell lines against the NCATS MIPE library collection: EJM_DSMZ cell viability assay (AID 1918926; note: nearly all actives have a fitted effect of over 30% in size). In short, it runs like this: as §1
A short description of test [3]: Quantitative High-Throughput drug screen in 47 multiple myeloma cell lines against the NCATS MIPE library collection: AMO1_DSMZ cell viability assay (AID 1918927; note: nearly all actives have a fitted effect of over 30% in size). In short, it runs like this: as §1
A short description of test [4]: Quantitative High-Throughput drug screen in 47 multiple myeloma cell lines against the NCATS MIPE library collection: ARP1_JJKsccF8 cell viability assay (AID 1918928; note: nearly all actives have a fitted effect of over 40% in size). The essentials: (§2)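 500 cells/well; MIPE 4.0 library pinned in; 48 h, 37 °C, 5% CO2; CellTiter-Glo ATP luminescence. Controls: DMSO = 100% viability, medium only = 0%.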
The nature of test [5]: Quantitative High-Throughput drug screen in 47 multiple myeloma cell lines against the NCATS MIPE library collection: Karpas620_DSMZ cell viability assay (AID 1918959). Note: nearly all actives have a fitted effect of over 30% in size. The essentials:
(§3)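 We plated 500 myeloma cells per well, pinned in MIPE 4.0 compounds, and incubated for 48 hours at 37C. ATP was then quantified with CellTiter-Glo, with DMSO and media-only wells defining 100% and 0%.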

Test [6] is described as follows: Quantitative High-Throughput drug screen in 47 multiple myeloma cell lines against the NCATS MIPE library collection: KHM11_PLB cell viability assay (AID 1918962). Note: nearly all actives have a fitted effect of over 35% in size. The essentials: as §3
A short description of test [7]: Quantitative High-Throughput drug screen in 47 multiple myeloma cell lines against the NCATS MIPE library collection: JIM3_ECACC cell viability assay (AID 1918963; note: nearly all actives have a fitted effect of over 35% in size). The essentials: as §3
Test [8] can be described thus: Quantitative High-Throughput drug screen in 47 multiple myeloma cell lines against the NCATS MIPE library collection: JIM1_ECACC cell viability assay (AID 1918964). The essentials: as §1
Test [9] in a line: Quantitative High-Throughput drug screen in 47 multiple myeloma cell lines against the NCATS MIPE library collection: INA6_PLB cell viability assay (AID 1918965; note: nearly all actives have a fitted effect of over 55% in size). The essentials: (§4)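 Viability readout: CellTiter-Glo luminescence following 5 min room-temperature incubation with reagent. Prior exposure: 48 h, 37C, humidified 5% CO2, 500 cells per well.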
The nature of test [10]: Quantitative High-Throughput drug screen in 47 multiple myeloma cell lines against the NCATS MIPE library collection: JJN3_DSMZ cell viability assay (AID 1918966; note: nearly all actives have a fitted effect of over 50% in size). The essentials:
as §1

A short description of test [11]: Quantitative High-Throughput drug screen in 47 multiple myeloma cell lines against the NCATS MIPE library collection: Karpas25_ECACC cell viability assay (AID 1918968; note: nearly all actives have a fitted effect of over 35% in size). In short, it runs like this: as §1
Test [12] can be described thus: Quantitative High-Throughput drug screen in 47 multiple myeloma cell lines against the NCATS MIPE library collection: KMS12BM_JCRB cell viability assay (AID 1918971). Note: nearly all actives have a fitted effect of over 35% in size. The essentials: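 CellTiter-Glo luminescence (ATP) after 48 h compound exposure, 37C/5% CO2; 500 cells/well; MIPE 4.0 approved/investigational drugs pinned in; DMSO = 100%, media only = 0% viability.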

Test [13] can be described thus: Quantitative High-Throughput drug screen in 47 multiple myeloma cell lines against the NCATS MIPE library collection: KMS20_JCRB cell viability assay (AID 1918973). Note: nearly all actives have a fitted effect of over 45% in size. In short, it runs like this:
as §1

Test [14] is described as follows: Quantitative High-Throughput drug screen in 47 multiple myeloma cell lines against the NCATS MIPE library collection: ARD_JJKsccE7 cell viability assay (AID 1918929). In short, it runs like this: as §1
The nature of test [15]: Quantitative High-Throughput drug screen in 47 multiple myeloma cell lines against the NCATS MIPE library collection: KMM1_JCRB cell viability assay (AID 1918960). Note: nearly all actives have a fitted effect of over 30% in size. The essentials: as §2
A short description of test [16]: Quantitative High-Throughput drug screen in 47 multiple myeloma cell lines against the NCATS MIPE library collection: Karpas417_ECACC cell viability assay (AID 1918961). The note with it: Karpas417 myeloma viability, CellTiter-Glo ATP luminescence, 48 h; viability (% of DMSO): at 45.8 µM (top of the series). The essentials: as §4
In general terms: Cellular ATP, detected with luciferase, serves as a proxy for viable cell number.

Test [17] in a line: Quantitative High-Throughput drug screen in 47 multiple myeloma cell lines against the NCATS MIPE library collection: KMS27_JCRB cell viability assay (AID 1918970). Note: nearly all actives have a fitted effect of over 30% in size. The essentials: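 Each line is seeded at 500 cells per well and treated with library compounds for 48 hours under 37 °C, 5% CO2. CellTiter-Glo is then added for 5 min at room temperature before median relative luminescence is recorded.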

A short description of test [18]: Quantitative High-Throughput drug screen in 47 multiple myeloma cell lines against the NCATS MIPE library collection: KMS12PE_JCRB cell viability assay (AID 1918972). Note: nearly all actives have a fitted effect of over 30% in size. In short, it runs like this: as §4
The nature of test [19]: Quantitative High-Throughput drug screen in 47 multiple myeloma cell lines against the NCATS MIPE library collection: KMS21BM_JCRB cell viability assay (AID 1918974). The note with it: ATP luminescence, 48 h; viability: at 45.8 µM (top of the series) unless noted. In short, it runs like this:
as §1

Test [20] can be described thus: Quantitative High-Throughput drug screen in 47 multiple myeloma cell lines against the NCATS MIPE library collection: H1112_PLB cell viability assay (AID 1918967; note: nearly all actives have a fitted effect of over 30% in size). The essentials:
as §1

Inconclusive results are not listed. A number with no mark means an inactive call. Activity calls are given as the source filed them. Calls come from the whole dose curve; as a rule, active = well fitted curve in the direction sought with a large enough effect; inconclusive = small, poorly fitted or top-dose-only effect, or another doubt; inactive = no such curve, though single readings can be large; an effect the other way counts as inactive or inconclusive.
Potency is the fitted concentration of half-maximal effect.

In the case of `Cc1c(CN2CCN(S(C)(=O)=O)CC2)sc2c(N3CCOCC3)nc(-c3cnc(N)nc3)nc12`, the Potency was 0.0105 µM (active) in [1]; 0.105 µM (active) in test [2]; 0.0935 µM (active) in test [3]; 0.0083 µM (active) in test [4]; 0.0662 µM (active) in [5]; 0.0332 µM (active) in [6]. The Potency in [7] was 0.0662 µM (active); in test [8], 0.0187 µM (active); in [9], 0.264 µM (active); in test [10], 0.0469 µM (active); in test [11], 0.0187 µM (active); in [12] it was 0.0132 µM (active). The Potency in test [13] was 0.0372 µM (active).
Consider `COc1cc2c(Oc3ccc(NC(=O)C4(C(=O)Nc5ccc(F)cc5)CC4)cc3F)ccnc2cc1OCCCN1CCOCC1`, for which the Potency is 0.418 µM (active) in test [1]; 18.7 µM (active) in test [2]; 5.26 µM (active) in test [3]; 2.64 µM (active) in test [14]; 6.62 µM (active) in test [5]; 2.96 µM (active) in [15]. In addition, the Potency was 2.35 µM (active) in test [16]; 7.43 µM (active) in test [6]; 11.8 µM (active) in test [7]; 1.66 µM (active) in [8]; 7.43 µM (active) in [9]; 16.6 µM (active) in [10]. Besides, the Potency in test [11] is 0.935 µM (active); in [17], 9.35 µM (active); in [18], 3.72 µM (active).
As for `CNC(=O)c1ccccc1Nc1nc(Nc2ccc(N3CCOCC3)cc2OC)ncc1Cl`, the Potency was 0.148 µM (active) in test [1]; 13.2 µM (active) in [2]; 0.418 µM (active) in test [3]; 0.935 µM (active) in test [4]; 0.0935 µM (active) in test [14]; 0.296 µM (active) in test [15]. In addition, the Potency in test [6] is 7.43 µM (active); in [7] it was 0.209 µM (active); in test [9] it was 5.26 µM (active); in test [10] it was 3.72 µM (active); in test [17] it was 0.132 µM (active); in [12], 13.2 µM (active). In addition, the Potency was 1.05 µM (active) in test [18], 2.35 µM (active) in [13] and 0.209 µM (active) in test [19].
On to `Cc1cn2c(-c3cn[nH]c3)cnc2c(Nc2ccc(C(=O)N3CCNCC3)cc2F)n1`, for which the Potency is 7.43 µM (active) in test [1]; 18.7 µM (active) in test [2]; 23.5 µM (active) in test [4]; 5.9 µM (active) in [14]; 16.6 µM (active) in [6]; 23.5 µM (active) in test [7]. The Potency in test [9] is 16.6 µM (active); in test [20], 20.9 µM (active); in test [11], 18.7 µM (active); in test [12], 14.8 µM (active); in test [18] it was 5.26 µM (active); in test [13] it was 18.7 µM (active). Moreover, the Potency entry in test [3] is “inactive”.
As for `CCCCN1CCC(CNC(=O)c2c3n(c4ccccc24)CCCO3)CC1`, the Potency in test [1] is 6.62 µM (active); in [2], 1.48 µM (active); in [3], 13.2 µM (active); in test [4], 20.9 µM (active); in test [6], 11.8 µM (active); in [7], 18.7 µM (active). Moreover, the Potency is 16.6 µM (active) in test [9]; 9.35 µM (active) in [20]; 8.33 µM (active) in test [11]; 10.5 µM (active) in [12]; 13.2 µM (active) in test [13].
